The source made the active and inactive calls. A call without a number means that no potency is given here. Calls come from the whole dose curve; as a rule, active = well fitted curve in the direction sought with a large enough effect; inactive = no such curve, though single readings can be large or run the other way.
molecular target: Epidermal growth factor receptor (Homo sapiens) (UniProt P00533); assay: Assay for Inhibitors of the ERK Signaling Pathway using a Homogeneous Screening Assay: EGFR Kinase Inhibition; conditions: homogeneous biochemical assay; series mostly up to 21.9 µM
Sequence (P00533 whole entry, looked up): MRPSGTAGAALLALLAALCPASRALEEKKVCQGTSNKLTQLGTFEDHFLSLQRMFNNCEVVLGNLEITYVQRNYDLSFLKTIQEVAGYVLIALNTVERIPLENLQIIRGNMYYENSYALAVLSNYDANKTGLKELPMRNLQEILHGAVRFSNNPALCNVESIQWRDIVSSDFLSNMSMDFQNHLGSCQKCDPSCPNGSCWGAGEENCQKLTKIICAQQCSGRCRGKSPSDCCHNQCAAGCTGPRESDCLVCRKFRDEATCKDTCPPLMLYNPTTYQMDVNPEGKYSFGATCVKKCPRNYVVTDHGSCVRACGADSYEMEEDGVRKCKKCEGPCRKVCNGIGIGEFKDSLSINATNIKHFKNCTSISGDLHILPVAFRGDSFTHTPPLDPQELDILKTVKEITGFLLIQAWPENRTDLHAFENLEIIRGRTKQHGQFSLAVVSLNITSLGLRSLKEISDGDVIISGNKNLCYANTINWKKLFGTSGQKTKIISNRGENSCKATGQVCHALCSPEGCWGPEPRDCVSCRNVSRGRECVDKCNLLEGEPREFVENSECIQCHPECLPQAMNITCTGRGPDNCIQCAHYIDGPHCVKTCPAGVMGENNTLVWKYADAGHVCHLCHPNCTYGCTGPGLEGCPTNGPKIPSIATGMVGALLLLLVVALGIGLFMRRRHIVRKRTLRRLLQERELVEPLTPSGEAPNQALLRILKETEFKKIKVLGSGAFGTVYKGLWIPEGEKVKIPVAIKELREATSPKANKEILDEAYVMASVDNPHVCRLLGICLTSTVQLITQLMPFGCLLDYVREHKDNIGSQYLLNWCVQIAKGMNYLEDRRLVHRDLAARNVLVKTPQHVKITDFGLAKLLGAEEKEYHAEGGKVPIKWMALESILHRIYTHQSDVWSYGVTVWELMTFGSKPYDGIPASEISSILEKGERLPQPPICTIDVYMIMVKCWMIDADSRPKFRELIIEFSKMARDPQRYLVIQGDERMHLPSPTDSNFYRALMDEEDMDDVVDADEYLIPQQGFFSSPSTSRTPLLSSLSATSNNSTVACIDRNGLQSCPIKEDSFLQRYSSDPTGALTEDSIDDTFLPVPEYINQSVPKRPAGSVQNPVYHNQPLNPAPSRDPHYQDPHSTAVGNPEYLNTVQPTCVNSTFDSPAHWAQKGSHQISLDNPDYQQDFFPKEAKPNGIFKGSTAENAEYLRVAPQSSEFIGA
Text: qHTS Assay for Inhibitors of the ERK Signaling Pathway using a Homogeneous Screening Assay
NIH Chemical Genomics Center [NCGC]
NIH Molecular Libraries Screening Centers Network [MLSCN]
Assay Submitter (PI): Dr. Wei Zheng, NCGC/NIH
The Ras/extracellular-signal-regulated kinase (ERK) mitogen activated protein (MAP) kinase signaling pathway (ERK1/2 cascade) plays is a key role in transmitting signals from the cell surface to the nucleus (Nishida and Gotoh 1993; Chang and Karin, 2001). The cascade is initiated by the small G-protein Ras, which recruits Raf […], where activation occurs. Alternatively, this pathway can be activated by elevating intracellular cAMP.
Activation of the ERK pathway is essential in increased cell division and cell survival. Sustained and constitutive activation of the ERK pathway, however, has been linked to uncontrolled cell proliferation, increased cell survival, and tumor progression. Thus, the ERK has been as an attractive target for cancer chemotherapy in the past few years (Sebolt-Leopold and Herrera, 2004). Given its physiological and pathological importance, assessment of ERK phosphorylation has been broadly performed in both basic research and drug discovery. Most assays for the measurement of ERK phosphorylation use the antibody-based detection methods, such as western blot and ELISA. These assays require multiple reagent additions with cell wash steps and are not suitable for high-throughput screening.
The current cell-based ERK phosphorylation assay was performed using AlphaScreen platform. AlphaScreen is a two bead-based proximity-dependent chemical energy transfer luminescent assay platform. The assay reagents (ERK SureFire(TM) kit) were supplied from TGR BioSciences (Australia). In the presence of specific antibodies, phosphorylated ERK will bring "donor" and "acceptor" beads to a proximity range (<200 nm), and subsequently lead a chemical luminescent reaction upon exciting donor beads with 680 nm laser. To validate pathway hits from the cell-based assay, enzyme assays consisting of EGFR tyrosine kinase, Raf and MEK were used as a means of deciphering the enzymes of target for the prioritized group of compounds derived from the HEK-293 cell based assay. The compounds were tested against significant members of the ERK signaling pathway EGFR and EGFR mutants (EGFR L858R, EGFR T790M, and EGFR L858R T790M). In order to establish the specificity of the prioritized compounds for EGFR and EGFR mutants, the compounds were also assayed against other important ERK signaling pathway enzymes, c-RAF and MEK-1.
NCGC Assay Protocol Summary:
The HTRF kinase assay (components supplied as kit by Cisbio) was chosen for the EGFR and EGFR mutant enzyme assays that applied the time resolved fluorescence resonance energy transfer (TR-FRET) principle. A peptide substrate is labeled with a biotin that can bind to XL665 labeled streptavidin and the anti-phosphoresidue antibody is labeled with Eu+. Upon phosphorylation of the substrate, the antibody binds to phosphorylated substrate that enables TR-FRET detection in homogenous assay format.
An HTRF Kinease TK assay kit (Cisbio, Bedford, MA) was used to develop the EGFR and EGFR mutant assays (Harbert et al., 2008. Harbert C, Marshall J, Soh S, Steger K. Development of a HTRF Kinase Assay for Determination of Syk Activity. Current Chemical Genomics. 1: 20-26. 2008). EGFR and EGFR mutants were obtained from Invitrogen. The assay buffer was composed of 50 mM HEPES (pH 7.0), 5 mM MgCl2, 5mM DTT, 0.1 % NaN3, 0.1 % BSA and 0.1 mM orthovanadate.
The HTRF assays were preformed according to the HTRF Kinease TK kit. Optimization for each enzyme was preformed in 384 well format (data not included). All reagents were dispensed into 1536 well plates.
(1) Enzyme, […] EGFR at 3 nM final
(2) Compound, 22 nl, Library Compounds in 0.128 to 10 mM titration series or control
(3) Reagent, 1.5 ul 10 uM ATP and 0.25 uM substrate final
(4) Incubation for 30 min, Ambient conditions
[…]

SMILES | Potency
N#C/C(=C(/N)Sc1ccc(N)cc1)c1ccccc1C(F)(F)F | inactive
Fc1ccc(Nc2ncnc3sc4c(c23)CCC4)cc1F | 70.8 nM (active)
O=C1c2ccccc2C(=O)c2c1cccc2N1CCCC1 | inactive
Cn1nc(-c2ccccn2)nc2c(=O)n(C)c(=O)nc1-2 | inactive
Cn1nc(-c2ccc(Cl)cc2)nc2c(=O)n(C)c(=O)nc1-2 | inactive
Cc1ccc2nc(=O)c(NNc3ccccc3)cnc2c1 | 708 nM (active)
CCn1c(=O)c2[nH]c(-c3ccccc3)nc2n(CC)c1=O | inactive
Cn1c(=O)[nH]c2nnc(-c3ccc(Cl)c(Cl)c3)nc2c1=O | inactive
O=C(Nc1nc(-c2ccccc2)cs1)c1ccc(N2CCOCC2)c([N+](=O)[O-])c1 | inactive
Cc1ccc(NNc2c(C)nc3ccccc3nc2=O)cc1 | 4470 nM (active)
CN(C)c1cccc2c1C(=O)c1ccccc1C2=O | inactive
COc1ccc(C(=O)c2ccc(Cl)c([N+](=O)[O-])c2)cc1 | inactive
CCN(CC)CCC(=O)Nc1cccc2c1C(=O)c1ccccc1C2=O | inactive
Cc1nc2ccccc2nc(=O)c1NNc1ccccc1 | 708 nM (active)
O=C1c2ccccc2C(=O)c2c(NCCCN(CCO)CCO)cccc21 | inactive
CNc1cccc2c1C(=O)c1ccccc1C2=O | inactive
CS(=O)(=O)CCNCc1nc(-c2ccc3ncnc(Nc4ccc(OCc5cccc(F)c5)c(Cl)c4)c3c2)cs1 | 8.9 nM (active)
